# High-throughput results from PubChem BioAssay.
# USP30 inh: inhibitors of human USP30 deubiquitinase | Ubiquitin carboxyl-terminal hydrolase 30 (Homo sapiens), Q70CQ3 | purified USP30, Ub-rhodamine cleavage fluorescence | inhibition, % at 25 µM | 47,000 tested, 5.3% active | AID 1645860, 2021
# USP17 inh: inhibitors of human USP17 deubiquitinase; Ubiquitin carboxyl-terminal hydrolase 17-like protein 5 (Homo sapiens), A8MUK1; 47,000 tested, 6.5% active; AID 1645855, 2021; purified USP17, Ub-rhodamine cleavage fluorescence, 3 h; inhibition, % at 50 µM
# USP8 inh: inhibitors of human USP8 deubiquitinase; purified USP8, Ub-rhodamine cleavage fluorescence, 30 min; inhibition, % at 20 µM; 47,000 tested, 4.2% active; AID 1645853, 2021
# Target sequence (P40818 whole entry, looked up): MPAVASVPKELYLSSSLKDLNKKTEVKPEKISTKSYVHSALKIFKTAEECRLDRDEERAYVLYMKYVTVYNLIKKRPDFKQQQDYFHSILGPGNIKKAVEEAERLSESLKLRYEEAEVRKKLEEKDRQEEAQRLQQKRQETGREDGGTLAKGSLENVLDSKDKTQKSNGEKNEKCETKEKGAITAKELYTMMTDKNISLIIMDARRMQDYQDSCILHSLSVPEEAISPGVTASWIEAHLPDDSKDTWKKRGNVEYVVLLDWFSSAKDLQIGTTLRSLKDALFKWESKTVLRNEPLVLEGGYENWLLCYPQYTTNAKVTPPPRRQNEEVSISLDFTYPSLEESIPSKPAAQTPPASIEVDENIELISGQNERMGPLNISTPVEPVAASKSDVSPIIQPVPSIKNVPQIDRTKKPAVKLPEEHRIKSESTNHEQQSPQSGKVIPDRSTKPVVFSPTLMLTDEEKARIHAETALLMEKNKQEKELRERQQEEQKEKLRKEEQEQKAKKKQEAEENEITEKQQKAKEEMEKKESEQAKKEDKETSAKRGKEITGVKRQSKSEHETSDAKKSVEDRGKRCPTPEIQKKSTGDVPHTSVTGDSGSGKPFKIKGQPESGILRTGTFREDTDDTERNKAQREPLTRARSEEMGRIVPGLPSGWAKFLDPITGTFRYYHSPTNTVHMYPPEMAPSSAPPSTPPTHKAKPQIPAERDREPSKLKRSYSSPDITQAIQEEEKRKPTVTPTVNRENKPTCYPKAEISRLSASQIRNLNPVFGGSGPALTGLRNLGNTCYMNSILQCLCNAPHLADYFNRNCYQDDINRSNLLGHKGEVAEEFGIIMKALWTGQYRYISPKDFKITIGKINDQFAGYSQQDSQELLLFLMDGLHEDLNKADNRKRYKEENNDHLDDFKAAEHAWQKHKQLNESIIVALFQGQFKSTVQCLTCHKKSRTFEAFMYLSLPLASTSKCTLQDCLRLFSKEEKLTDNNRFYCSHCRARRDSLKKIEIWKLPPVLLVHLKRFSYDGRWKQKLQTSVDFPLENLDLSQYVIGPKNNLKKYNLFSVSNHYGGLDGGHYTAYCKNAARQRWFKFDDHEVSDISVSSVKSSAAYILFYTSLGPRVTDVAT
# * = called active by the depositor; nt = no result shown. Most compounds without a hit are left out; they make up all but 12% or so of the library. Cut-off read from the data, not from the text of the source: active = inhibition above about 30%; inactive = the rest.
SMILES,USP30 inh,USP17 inh,USP8 inh
Cc1c(N2CCN(S(=O)(=O)c3ccc(F)c(F)c3)CC2)c(=O)n(C)c(=O)n1C,36.6*,43.6*,7.2
COc1ccc(NC(=O)c2ccc3ccnc(N4CCN(c5ccc(OC)cc5)CC4)c3c2)cc1,-15.7,47.3*,15.2
CC1(C)C[C@@H](O)[C@]2(C)CC[C@]3(C)C(=CCC4[C@@]5(C)CC[C@H](O)[C@](C)(CO)[C@@H]5CC[C@]43C)[C@@H]2C1 (some centres not stated),42.8*,52.6*,2.6
O=C(NCCc1ccccc1)C1CC(=O)N(c2ccc(OCC(=O)N3CCOCC3)cc2)C1 (configuration not stated),-3.4,-0.4,4.0
Cc1ccccc1-c1noc(COc2ccc(C(N)=O)cc2)n1,-0.4,13.9,-6.6
O=C1NC2(COC3(CCN(C(=O)C4(c5ccccc5)CC4)CC3)C2)Nc2ccccc21 (configuration not stated),-20.4,3.1,7.9
CN(C(=O)c1cc(-c2ccccc2)on1)C1CCCc2ccccc21 (configuration not stated),-4.6,-7.8,-3.4
NC(=O)C(NCc1ccc(Br)cc1F)c1ccccc1 (configuration not stated),1.1,-0.5,-2.2
C=C1CCC[C@]2(C)C[C@H]3OC(=O)C(CN4CCCCC4CC)[C@H]3CC12 (some centres not stated),40.0*,-1.1,-3.9
O=C(NC1CCCC1)N1CCN(c2ncccc2-c2nnc(C3CC3)o2)CC1,0.6,2.0,1.3
O=C(/C=C/c1ccccc1)N1CCN(C2=NS(=O)(=O)c3ccccc32)CC1,79.8*,-0.3,0.8
Cc1noc(-c2cccn(Cc3cc(=O)n4ccccc4n3)c2=O)n1,-1.4,0.5,9.7
COCC(=O)N1CCC2(C1)CN(c1ccccc1)C(=O)CN2C (configuration not stated),11.6,-8.9,-93.1
Cc1cc(C)n(-c2nc3c(c(=O)n2CC(=O)Nc2ccccc2C)CCC3)n1,-7.6,-10.6,-12.5
Cc1cc(C)c2c(CC(=O)Nc3nnc(C)s3)coc2c1,-35.3,-19.9,-87.1
COc1ccc(S(=O)(=O)NC2CC(=O)N(c3ccc(F)cc3)C2)cc1 (configuration not stated),15.0,5.5,12.0
COc1ccc(-c2nc(NC(=O)Cc3ccccc3OC)sc2C)cc1,-9.1,6.0,4.9
Cc1ccc(S(=O)(=O)c2cnc(-c3ccccc3)nc2Oc2ccc(Cl)cc2C)cc1,23.9,12.1,20.3
Cc1ccc(N2CC(c3nnc(NC(=O)CCc4ccccc4)s3)CC2=O)cc1 (configuration not stated),29.0,18.0,55.8*
COc1ccc(OC)c(NC(=O)Cn2cc(S(=O)(=O)Cc3ccccc3)c3ccccc32)c1,-0.8,13.8,-18.8
NC(=O)CC(=O)N1C[C@H](Oc2ccccn2)[C@H]2C[C@@H]1Cc1c2[nH]c2ccccc12,-418.7,-113.7,-119.9
COc1cnc(CSc2ncccn2)cc1OCC(=O)Nc1c(C)cc(C)cc1C,0.0,-23.3,-69.2
COc1ccc2c(c1)c1ncn(CCN3CCNCC3)c(=O)c1n2C,9.0,9.4,-0.2
COc1cccc(CNC(=O)C2CCCN(S(=O)(=O)N3CCCCCC3)C2)c1OC (configuration not stated),14.8,4.5,8.8
CCn1c(=O)[nH]c2cc(-c3nc(-c4cccc(C)c4)no3)ccc2c1=O,5.4,8.1,9.7
SMILES,USP30 inh,USP17 inh,USP8 inh
CCCCNc1ccccc1C(=O)OCc1nnc(-c2cc(-c3ccc(OC)c(OC)c3)nc3ccccc23)o1,-37.3,8.8,72.1*
O=C(NCCc1ccccn1)c1cc(-c2ccc(Br)cc2)n[nH]1,33.8*,80.1*,19.8
O=C(CNCc1ccco1)N(c1ccccc1)c1ccccc1,-2.3,-7.5,-15.2
COc1ccc(Cl)cc1C(=O)NC(c1ccccc1)C1CC1 (configuration not stated),19.0,4.5,-2.9
N#Cc1ccc(NC(=O)Nc2cccn(Cc3ccccc3Br)c2=O)cc1,30.3*,81.1*,90.3*
CCCCn1cnc2c3cc(F)ccc3n(C)c2c1=O,64.6*,65.0*,15.1
Cc1ccc(NC(=O)Nc2ccccc2OCc2cc(=O)n3cc(C)ccc3n2)cc1,-2.8,3.6,32.1*
NC(=O)c1cccc(CN2CCC3(CC2)CC3c2nnc3n2CCCCC3)c1 (configuration not stated),nt,-19.1,-17.9
CC(=O)Nc1onc(C)c1-c1ccc(C)c(S(=O)(=O)Nc2cccc(C)c2)c1,-0.8,-8.2,-7.8
Cc1cccc(C2=NC3(CCN(Cc4ccccc4F)CC3)NC2=O)c1,-13.8,-37.2,-158.2
COc1ccc(CC(=O)NCc2ccc3c(c2)cc(C)n3C)cc1OC,-213.0,-31.5,-59.1
Cc1cc2oc(=O)cc(COC(=O)c3ccc4[nH]c(C)c(C)c4c3)c2cc1Cl,-97.8,45.9*,22.9
Cc1ccc(NC(=O)Nc2nnc(CC(=O)N3CCOCC3)s2)cc1C,-65.5,5.4,15.1
